Source: PubChem BioAssay AID463173 (ICCB-Longwood Screening Facility, Harvard Medical School, 2010)
In all, about 52,000 compounds went through this assay and about 1,700 (3.3%) were called active. The full list was thinned out, with actives kept by preference. Values without a mark were called inactive. Rule as the data show it: active = survival mostly below about 52% (no sharp cut-off); inactive = mostly above about 56%.

The compounds below were run on Wild type (assay: growth inhibition of S. aureus wild type versus tarO mutant, primary screen, teichoic acid synthesis inhibitors, RN4220, OD600 (AID 463173)). Conditions: S. aureus RN4220 wild type/DeltatarO growth, OD600, 18 h, stronger effect = lower value, screened at 18.75 µg/mL (by protocol).
In the case of Fc1ccc(-n2ncc3c(Nc4ccc(Oc5ccc(Cl)cc5)cc4)ncnc32)cc1, the survival is reported as 85%. For CN(C(=O)CSc1nc(C2CCCC2)nc2c1c(=O)n(C)c(=O)n2C)c1ccccc1, the survival was 128%. For c1ccc2sc(N3CCN(Cc4nnnn4C4CCCC4)CC3)nc2c1, the survival was 104%. In the case of Cc1ccc(NC(=O)CSc2nc3ccccc3nc2N2CCOCC2)cc1, the survival is reported as 59%. For O=C(NCc1ccccc1)NC1COc2ccccc2C1 (configuration not stated), the survival was 82%. Compound CCOC(=O)c1cc(C)n(CC2CCC(C(=O)Nc3cccc(C(C)=O)c3)CC2)c1C (configuration not stated) has a survival of 79%. CCCn1c2ccccc2c2cnn(CC(=O)N3CCC(C(=O)OCC)CC3)c(=O)c21 was tested, and the survival was 87%. Work on CC1CCN(S(=O)(=O)c2ccc3c(c2)oc(=O)n3CC(=O)N2CCCCC2)CC1 yielded a survival of 76%. For O=c1cc2nc(-c3ccccc3)nc(SCc3cccc(Br)c3)n2[nH]1, the survival was 73%. With CCn1c(NCc2ccc(OC)c(OC)c2)nc2ccccc21 the survival was 127%. CCOc1ccc(NC(=O)CSc2nnc3c(C)cc4ccccc4n23)cc1 gave a survival of 132%. Cc1ccc(N2CCN(c3nc4ccc(C)cc4n4nnnc34)CC2)c(C)c1 was tested, and the survival was 76%. Work on c1ccc(N2CCN(c3ncnc4c3nc3n4CCCCC3)CC2)cc1 yielded a survival of 72%. In the case of O=C(NC1CCCCC1)c1ccc(CSc2nc3cccnc3n2Cc2ccc(F)cc2)cc1, the survival is reported as 19%. In the case of O=C1C(=O)N(C2CCN(C(=O)c3cccc(Cl)c3)CC2)CCN1Cc1ccc(F)cc1, the survival is reported as 77%. Work on O=C(NCCSc1c(-c2ccc(Br)cc2)[nH]c2ccccc12)c1ccc(S(=O)(=O)N2CCOCC2)cc1 yielded a survival of 84%. CCOC(=O)c1cccc(NC(=O)c2cc3c(-c4cccc(OC)c4)nn(C)c3s2)c1 showed a survival of 65%. CCOC(=O)c1c(Nc2cc(C)cc(C)c2)nnc(-c2ccccc2)c1-c1ccccc1 was tested, and the survival was 38%. CCCCCn1c(CNC(=O)c2ccc(F)cc2)nc2ccccc21 showed a survival of 90%. Compound CCOC(=O)c1c(Nc2ccc(O)cc2)nnc(-c2ccccc2)c1-c1ccccc1 has a survival of 96%. CCc1ccc(-c2nc(CS(=O)CC(=O)NCc3ccc(F)cc3)c(C)o2)cc1 (configuration not stated) showed a survival of 73%. For CC(C)c1ccc(NC(=O)c2cccc3c2C(=O)N(C2CCCCC2)C3)cc1, the survival was 1% (active). Cc1cc(NS(=O)(=O)c2ccc3nc(-c4ccccc4)[nH]c3c2)ccc1Br was tested, and the survival was -4% (active). Compound Cc1ccc(C)c(CSc2nc3ccncc3n2Cc2nc(-c3ccccc3Cl)oc2C)c1 has a survival of 61%. Compound CCc1ccccc1NC(=O)CN1C(=O)COc2ccc(S(=O)(=O)Nc3ccccc3)cc21 has a survival of 64%. In the case of Cc1ccc(CNC(=O)C(C)n2nc(C)c3sc4ccccc4c3c2=O)cc1 (configuration not stated), the survival is reported as 105%. In the case of CC1CCN(c2nc(-c3ccc(Br)cc3)nc3ccccc23)CC1, the survival is reported as 105%. For Cc1c(Cl)cccc1NC(=O)Nc1nnc(N(C)C2CCCCC2)s1, the survival was 111%. Cc1ccn2c(Nc3ccccc3C)c(-c3ccccn3)nc2c1 was tested, and the survival was 24% (active). In the case of CCOc1ccccc1-c1nnc(SCc2ccc(Cl)cc2)o1, the survival is reported as -14% (active). Work on O=C(O)c1cc(-c2ccccc2)nn1Cc1ccccc1 yielded a survival of 68%. In the case of Cc1ccc(C(=O)N2CCN(c3cccc(Cl)c3)CC2)cc1-n1c(C)nc2cccnc21, the survival is reported as 84%. Cc1cccc(NC(=O)c2c(NC(=O)c3ccccc3)sc3c2CCCC3)c1 was tested, and the survival was 82%. Work on CCC(=O)C1=C(c2ccc(F)cc2)N(C(=O)CC)n2cnnc2S1 yielded a survival of 133%. COC(=O)c1ccccc1NC(=O)Cn1c(=O)n(-c2cccc(OC)c2)c(=O)c2c(C)c(C(=O)N(C)C)sc21 showed a survival of 121%. CC1CCN(S(=O)(=O)c2ccc3c(c2)N(C)C(=O)CC(=O)N3C)CC1 was tested, and the survival was 74%. With COc1cc(NS(=O)(=O)c2ccc(NC(=O)COc3ccc(Cl)cc3Cl)cc2)nc(OC)n1 the survival was 93%. With COc1ccc(-c2cc3ccc(O)c(CN4CCCC4)c3oc2=O)cc1 the survival was 124%. CC1CCN(C(=O)c2cc(-c3ccc(Br)cc3)on2)CC1 was tested, and the survival was 78%. COC(=O)c1cc2sc(C)cc2n1Cc1ccccc1 gave a survival of 83%. Cc1nc2c(C(=O)NCCc3ccc(Cl)cc3)cnn2c(C)c1Cc1c(F)cccc1Cl showed a survival of 59%. O=C(CCn1nnc(-c2cccs2)n1)NC1CCCCC1 gave a survival of 115%. CC1CCCN(C(=O)c2cc3c(Cl)nc4ccccc4c3s2)C1 (configuration not stated) was tested, and the survival was -2% (active). With Clc1ccc(C(c2ccccc2)c2c[nH]c3ccccc23)s1 (configuration not stated) the survival was 4% (active). CCN(CC)c1ccc(NC(=O)c2sc3ccccc3c2Cl)cc1 was tested, and the survival was 15% (active). COc1cc2c(cc1OC)n(CC(=O)c1cc(C)ccc1C)c(=O)n1nc(CCn3nc(C)cc3C)nc21 gave a survival of 71%. CCN1CCN(CCCNC(=O)c2ccc3c(c2)sc2nc(-c4ccc(OC)cc4)cn23)CC1 showed a survival of 82%. CCc1ccccc1NC(=O)Cn1nnc(C(=O)NCc2ccccc2Cl)c1N was tested, and the survival was -3% (active). For COc1cccc(N2CCN(c3ncnc4c3nc3n4CCCCC3)CC2)c1, the survival was -3% (active). CCOc1ccccc1NC(=O)c1cnn2c(C(F)F)cc(-c3ccccc3)nc12 showed a survival of 52%. Work on COc1cccc(Cn2c(=O)n(Cc3ccccc3)c(=O)c3c2c2cc(OC)ccc2n3C)c1 yielded a survival of 57%. For COc1ccc(S(=O)(=O)NCCc2cn3ccsc3n2)cc1OC, the survival was -3% (active). CCOc1cccc2sc(NC(=O)c3ccc(S(=O)(=O)N4CCCCC4)cc3)nc12 gave a survival of 75%. With CC(Oc1ccc(F)cc1)C(=O)Nc1nc(-c2ccc(F)cc2)ns1 (configuration not stated) the survival was -1% (active). Work on COc1ccc(-n2cc(-c3ccccc3)nc2SCC(=O)Nc2ccccc2)cc1Cl yielded a survival of 71%. In the case of CC1CCc2c(sc3nnn(Cc4ccc(F)cc4)c(=O)c23)C1 (configuration not stated), the survival is reported as 1% (active). CC(C)(C)n1cnc2cc(NS(=O)(=O)c3ccccc3)ccc21 showed a survival of 112%. Work on COc1ccccc1N1CCN(C(=O)CN2C(=O)COc3ccc(S(=O)(=O)N4CCC(C)CC4)cc32)CC1 yielded a survival of 98%. O=C(COCc1cc(-c2ccc(F)cc2)on1)Nc1cccc(Cl)c1Cl was tested, and the survival was 64%. Work on CCc1ccccc1NC(=O)CSc1nnc2ccc3ccccc3n12 yielded a survival of 80%. For O=C(Nc1c(C(=O)N2CCN(c3ccccc3)CC2)oc2ccccc12)c1ccco1, the survival was 10% (active). With CCc1ccc(OCC(=O)Nc2c(C(=O)c3ccccc3)oc3ccccc23)cc1 the survival was 65%. O=C(NC1CC(=O)N(c2ccc(F)cc2)C1)c1ccc(S(=O)(=O)N2CCCCC2)cc1 (configuration not stated) showed a survival of 83%. For O=C(c1cccn1-c1nnc(N2CCCCC2)s1)N1CCN(c2ccc(Cl)cc2)CC1, the survival was 73%. Work on COc1ccc(C(=O)NCc2nnc(SCC(=O)Nc3ccccc3)n2-c2ccc(F)cc2)cc1 yielded a survival of 78%. COc1cccc(NC(=O)c2cc3c(=O)n(Cc4cccnc4)ccc3nc2C)c1 was tested, and the survival was 78%. Cc1cccc(-n2c(SCC(=O)Nc3ccccc3C)nc3c(oc4ccccc43)c2=O)c1 showed a survival of 86%. Work on CCOc1cc(C2NC(=O)c3c(sc4c3CCN(C)C4)N2)ccc1OC(=O)c1ccc(Br)cc1 (configuration not stated) yielded a survival of 71%. Cc1ccccc1NC(=O)C(=O)NCC1(c2ccccc2)CCCC1 gave a survival of 94%. For CCn1ccc2c(OCC(=O)NCc3ccccc3)cccc2c1=O, the survival was 66%. COc1ccccc1N1CCN(CC(O)COc2ccc(C)cc2C(C)(C)C)CC1 (configuration not stated) was tested, and the survival was 2% (active). With CCCCn1cnc2cc(NCc3ccccc3Cl)ccc21 the survival was -16% (active). Compound Cc1ccc(NC(=O)CCNS(=O)(=O)c2ccc3c(c2)CCCC(=O)N3)cc1 has a survival of 73%. With COc1ccccc1NC(=O)c1sc2nc(C)c(C(=O)Nc3ccc(C)cc3C)c(-c3ccco3)c2c1N the survival was 73%. For Cc1cccc(NC(=O)CN2c3ccccc3S(=O)(=O)c3ccccc32)c1C, the survival was -3% (active). Work on CC(C)(C)C1CCc2c(sc(NC(=O)c3cccc(Cl)c3)c2C(N)=O)C1 (configuration not stated) yielded a survival of 75%. With Cc1cccc(NC(=O)c2c(NC(=O)C(F)(F)F)sc3c2CCCCC3)c1 the survival was -3% (active). In the case of Fc1ccc(NCc2ccccc2-c2nnc(-c3ccccc3Cl)o2)cc1, the survival is reported as 89%. Compound CCSC(=C(C#N)C#N)c1cc2c([nH]1)CCCC2 has a survival of 116%. COc1ccccc1OC(C)C(=O)NCC1(N2CCOCC2)CCCCC1 (configuration not stated) gave a survival of 87%. Work on Cc1ccccc1CS(=O)(=O)Cc1ccc(C(=O)NCCc2ccc(Cl)cc2)o1 yielded a survival of 88%. CCOC(=O)c1ccc(N2C(=O)c3n[nH]c(-c4ccco4)c3C2c2ccc(O)cc2)cc1 (configuration not stated) gave a survival of 67%. With CCCCNC(=O)C1CCN(S(=O)(=O)c2ccc3c(ccn3CC)c2)CC1 the survival was 124%. With CCc1ccc(C(=O)c2cn(CC(=O)Nc3ccc4c(c3)OCO4)c3cc(OC)c(OC)cc3c2=O)cc1 the survival was 107%. In the case of CCCCN(C)C(=O)c1ccc2c(c1)N(Cc1cccc(Cl)c1)C(=O)c1ccccc1S2=O (configuration not stated), the survival is reported as 124%. Work on O=C(Cc1ccccc1)Nc1cccnc1 yielded a survival of 116%. Compound Cc1ccc(NC(=O)c2c(NC(=O)c3ccccc3)sc3c2CCC3)cc1 has a survival of 79%. Work on Cc1ccc(Cn2c(=O)n(Cc3ccccc3Cl)c(=O)c3ccccc32)cc1 yielded a survival of 56%. Work on CCOc1ccc(C(=O)NCCc2sc(-c3ccc(F)cc3)nc2C)cc1 yielded a survival of 97%. Work on Cc1ccc(C(=O)CC2(O)C(=O)N(Cc3ccccc3)c3ccccc32)c(C)c1 (configuration not stated) yielded a survival of 20%. For Cc1ccc(OCC(=O)Nc2nnc(SCc3cc(=O)n4cc(C)ccc4n3)s2)cc1, the survival was 1% (active). With Cc1ccc(C)c(CS(=O)(=O)c2cn(CC(=O)N(C(C)C)C(C)C)c3ccccc23)c1 the survival was 77%.
